Assay results published in the supplement of paper PMC11732987, “Enantioselective OTUD7B fragment discovery through chemoproteomics screening and high-throughput optimisation” (Communications Chemistry, 2025).

Key:
Experiment in all cases: log2 ratio of Biotin-Ahx-Ub-VS probe labelling (fragment/DMSO); higher = less target engagement (more negative = stronger competition), active = hit call of the paper (q ≤ 0.05, log2 ratio ≤ -1)
Conditions in all cases: compound concentration: 200 uM; treatment time: 3 h
USP34 = USP34 (UniProt Q70CQ2)
How it was run: (§1)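 HEK293T lysate, 495 µg per sample in Tris/CHAPS/IGEPAL buffer with protease inhibitors, was treated in triplicate with fragment at 200 µM or vehicle for 3 h and then with Biotin-Ahx-Ub-VS at 0.5 µM final for 1 h. Labelled DUBs were NeutrAvidin-enriched, digested with LysC and trypsin, and run by diaPASEF LC-MS/MS. Spectronaut label-free quantities were global-median-normalised, and values are average log2 fragment/vehicle ratios by unpaired t-test on proteins with ≥2 unique peptides.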

USP36 = molecular target: T1, USP36 (UniProt Q9P275)
T1 sequence (whole entry): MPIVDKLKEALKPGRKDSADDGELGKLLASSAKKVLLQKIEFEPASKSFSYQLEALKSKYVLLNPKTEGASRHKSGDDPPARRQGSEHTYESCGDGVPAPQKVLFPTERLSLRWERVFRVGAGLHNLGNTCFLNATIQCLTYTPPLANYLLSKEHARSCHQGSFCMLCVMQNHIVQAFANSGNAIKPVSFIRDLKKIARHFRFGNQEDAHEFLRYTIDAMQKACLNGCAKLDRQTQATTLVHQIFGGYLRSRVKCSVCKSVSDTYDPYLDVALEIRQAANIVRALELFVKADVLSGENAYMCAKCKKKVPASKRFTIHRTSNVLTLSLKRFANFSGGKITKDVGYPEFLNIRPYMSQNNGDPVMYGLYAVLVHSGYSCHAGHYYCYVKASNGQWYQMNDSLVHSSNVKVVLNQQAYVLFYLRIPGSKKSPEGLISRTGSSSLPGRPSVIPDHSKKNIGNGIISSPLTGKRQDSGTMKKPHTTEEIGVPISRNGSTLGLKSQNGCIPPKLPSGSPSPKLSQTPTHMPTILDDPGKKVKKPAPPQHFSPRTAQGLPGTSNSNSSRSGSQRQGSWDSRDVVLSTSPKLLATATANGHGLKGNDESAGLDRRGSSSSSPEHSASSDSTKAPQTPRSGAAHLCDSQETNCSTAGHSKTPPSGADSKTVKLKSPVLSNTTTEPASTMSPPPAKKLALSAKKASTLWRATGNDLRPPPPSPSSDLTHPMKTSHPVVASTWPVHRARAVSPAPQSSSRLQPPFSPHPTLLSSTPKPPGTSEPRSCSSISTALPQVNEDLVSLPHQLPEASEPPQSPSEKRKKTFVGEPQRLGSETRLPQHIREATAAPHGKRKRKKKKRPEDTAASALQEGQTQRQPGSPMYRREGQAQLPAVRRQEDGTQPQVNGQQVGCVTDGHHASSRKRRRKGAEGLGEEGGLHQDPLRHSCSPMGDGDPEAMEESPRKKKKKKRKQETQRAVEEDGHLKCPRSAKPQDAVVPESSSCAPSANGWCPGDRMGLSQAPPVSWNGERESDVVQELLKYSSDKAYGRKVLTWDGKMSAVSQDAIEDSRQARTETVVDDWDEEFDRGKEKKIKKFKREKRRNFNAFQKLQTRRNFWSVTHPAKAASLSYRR
How it was run: as §1

USP38 = molecular target: T2, USP38 (UniProt Q8NB14)
T2 sequence (whole entry): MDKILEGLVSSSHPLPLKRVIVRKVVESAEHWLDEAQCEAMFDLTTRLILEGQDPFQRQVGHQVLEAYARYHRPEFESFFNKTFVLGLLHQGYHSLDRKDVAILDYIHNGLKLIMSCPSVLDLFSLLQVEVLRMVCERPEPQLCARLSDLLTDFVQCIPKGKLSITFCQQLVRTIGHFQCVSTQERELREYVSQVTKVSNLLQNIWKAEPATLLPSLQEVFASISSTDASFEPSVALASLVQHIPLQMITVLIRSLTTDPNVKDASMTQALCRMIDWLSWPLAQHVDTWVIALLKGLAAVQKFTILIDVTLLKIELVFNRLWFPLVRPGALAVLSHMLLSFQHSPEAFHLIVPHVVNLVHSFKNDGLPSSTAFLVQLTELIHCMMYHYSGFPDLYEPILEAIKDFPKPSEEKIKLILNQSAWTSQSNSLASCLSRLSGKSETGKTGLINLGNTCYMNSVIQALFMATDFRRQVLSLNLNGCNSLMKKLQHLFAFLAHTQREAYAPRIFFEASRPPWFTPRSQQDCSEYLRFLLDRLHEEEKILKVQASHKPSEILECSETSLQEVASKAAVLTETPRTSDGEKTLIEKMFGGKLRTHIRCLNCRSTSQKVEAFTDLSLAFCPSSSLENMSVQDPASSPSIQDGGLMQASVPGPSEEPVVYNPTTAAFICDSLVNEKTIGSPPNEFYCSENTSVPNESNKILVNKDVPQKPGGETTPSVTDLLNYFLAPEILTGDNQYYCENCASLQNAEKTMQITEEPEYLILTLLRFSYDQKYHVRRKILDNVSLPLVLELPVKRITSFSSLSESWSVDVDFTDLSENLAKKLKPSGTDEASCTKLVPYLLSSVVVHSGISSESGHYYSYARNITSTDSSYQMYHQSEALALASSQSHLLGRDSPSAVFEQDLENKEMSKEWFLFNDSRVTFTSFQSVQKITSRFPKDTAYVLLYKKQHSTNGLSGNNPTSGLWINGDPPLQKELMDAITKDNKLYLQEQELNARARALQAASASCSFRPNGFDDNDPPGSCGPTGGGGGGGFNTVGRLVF
How it was run: as §1

USP39 = molecular target: T3, USP39 (UniProt Q53GS9)
T3 sequence (whole entry): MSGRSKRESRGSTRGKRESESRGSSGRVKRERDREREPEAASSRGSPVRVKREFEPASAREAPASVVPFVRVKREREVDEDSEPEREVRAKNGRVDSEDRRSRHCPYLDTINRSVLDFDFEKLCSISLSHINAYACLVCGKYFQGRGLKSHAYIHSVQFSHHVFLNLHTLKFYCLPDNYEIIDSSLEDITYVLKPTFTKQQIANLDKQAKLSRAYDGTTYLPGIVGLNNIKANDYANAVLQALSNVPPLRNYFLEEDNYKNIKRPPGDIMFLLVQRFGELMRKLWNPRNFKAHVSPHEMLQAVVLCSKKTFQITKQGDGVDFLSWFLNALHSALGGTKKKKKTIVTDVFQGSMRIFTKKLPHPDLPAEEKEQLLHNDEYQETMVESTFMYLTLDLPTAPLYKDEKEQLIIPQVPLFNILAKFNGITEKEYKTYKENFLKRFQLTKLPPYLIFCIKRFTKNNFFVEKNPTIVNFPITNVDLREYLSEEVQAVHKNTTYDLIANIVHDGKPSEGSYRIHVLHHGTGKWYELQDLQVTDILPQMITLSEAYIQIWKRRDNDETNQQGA
How it was run: as §1

USP4 = molecular target: T4, USP4 (UniProt Q13107)
T4 sequence (whole entry): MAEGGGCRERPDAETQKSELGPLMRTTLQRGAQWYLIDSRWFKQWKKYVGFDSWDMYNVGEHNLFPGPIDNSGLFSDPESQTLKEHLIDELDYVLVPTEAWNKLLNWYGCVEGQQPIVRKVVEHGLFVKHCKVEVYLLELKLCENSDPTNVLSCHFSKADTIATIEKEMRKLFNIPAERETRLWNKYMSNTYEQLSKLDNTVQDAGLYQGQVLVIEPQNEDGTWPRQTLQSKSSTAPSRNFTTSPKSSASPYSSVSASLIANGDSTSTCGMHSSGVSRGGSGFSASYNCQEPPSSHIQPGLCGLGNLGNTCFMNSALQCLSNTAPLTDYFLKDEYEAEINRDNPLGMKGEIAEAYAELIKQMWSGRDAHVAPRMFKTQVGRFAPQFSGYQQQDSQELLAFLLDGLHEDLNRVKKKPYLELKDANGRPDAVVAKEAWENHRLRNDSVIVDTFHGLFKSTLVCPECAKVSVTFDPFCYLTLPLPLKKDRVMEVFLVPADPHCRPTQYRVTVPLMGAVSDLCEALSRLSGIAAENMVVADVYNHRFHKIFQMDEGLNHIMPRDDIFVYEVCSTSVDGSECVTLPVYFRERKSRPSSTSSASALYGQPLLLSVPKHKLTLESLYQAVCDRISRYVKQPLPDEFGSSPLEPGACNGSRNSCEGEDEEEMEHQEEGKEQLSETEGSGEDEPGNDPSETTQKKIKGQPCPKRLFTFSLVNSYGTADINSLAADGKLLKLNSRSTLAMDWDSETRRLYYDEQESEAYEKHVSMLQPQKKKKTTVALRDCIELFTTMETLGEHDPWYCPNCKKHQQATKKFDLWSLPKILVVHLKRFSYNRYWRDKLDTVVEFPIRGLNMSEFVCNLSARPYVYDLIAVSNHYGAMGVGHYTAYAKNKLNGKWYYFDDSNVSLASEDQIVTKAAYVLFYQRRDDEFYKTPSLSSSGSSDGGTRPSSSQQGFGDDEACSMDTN
How it was run: as §1

Measured: log2 ratio of Biotin-Ahx-Ub-VS probe labelling

USP34, sequence (Q70CQ2 whole entry, the tested form may be a part): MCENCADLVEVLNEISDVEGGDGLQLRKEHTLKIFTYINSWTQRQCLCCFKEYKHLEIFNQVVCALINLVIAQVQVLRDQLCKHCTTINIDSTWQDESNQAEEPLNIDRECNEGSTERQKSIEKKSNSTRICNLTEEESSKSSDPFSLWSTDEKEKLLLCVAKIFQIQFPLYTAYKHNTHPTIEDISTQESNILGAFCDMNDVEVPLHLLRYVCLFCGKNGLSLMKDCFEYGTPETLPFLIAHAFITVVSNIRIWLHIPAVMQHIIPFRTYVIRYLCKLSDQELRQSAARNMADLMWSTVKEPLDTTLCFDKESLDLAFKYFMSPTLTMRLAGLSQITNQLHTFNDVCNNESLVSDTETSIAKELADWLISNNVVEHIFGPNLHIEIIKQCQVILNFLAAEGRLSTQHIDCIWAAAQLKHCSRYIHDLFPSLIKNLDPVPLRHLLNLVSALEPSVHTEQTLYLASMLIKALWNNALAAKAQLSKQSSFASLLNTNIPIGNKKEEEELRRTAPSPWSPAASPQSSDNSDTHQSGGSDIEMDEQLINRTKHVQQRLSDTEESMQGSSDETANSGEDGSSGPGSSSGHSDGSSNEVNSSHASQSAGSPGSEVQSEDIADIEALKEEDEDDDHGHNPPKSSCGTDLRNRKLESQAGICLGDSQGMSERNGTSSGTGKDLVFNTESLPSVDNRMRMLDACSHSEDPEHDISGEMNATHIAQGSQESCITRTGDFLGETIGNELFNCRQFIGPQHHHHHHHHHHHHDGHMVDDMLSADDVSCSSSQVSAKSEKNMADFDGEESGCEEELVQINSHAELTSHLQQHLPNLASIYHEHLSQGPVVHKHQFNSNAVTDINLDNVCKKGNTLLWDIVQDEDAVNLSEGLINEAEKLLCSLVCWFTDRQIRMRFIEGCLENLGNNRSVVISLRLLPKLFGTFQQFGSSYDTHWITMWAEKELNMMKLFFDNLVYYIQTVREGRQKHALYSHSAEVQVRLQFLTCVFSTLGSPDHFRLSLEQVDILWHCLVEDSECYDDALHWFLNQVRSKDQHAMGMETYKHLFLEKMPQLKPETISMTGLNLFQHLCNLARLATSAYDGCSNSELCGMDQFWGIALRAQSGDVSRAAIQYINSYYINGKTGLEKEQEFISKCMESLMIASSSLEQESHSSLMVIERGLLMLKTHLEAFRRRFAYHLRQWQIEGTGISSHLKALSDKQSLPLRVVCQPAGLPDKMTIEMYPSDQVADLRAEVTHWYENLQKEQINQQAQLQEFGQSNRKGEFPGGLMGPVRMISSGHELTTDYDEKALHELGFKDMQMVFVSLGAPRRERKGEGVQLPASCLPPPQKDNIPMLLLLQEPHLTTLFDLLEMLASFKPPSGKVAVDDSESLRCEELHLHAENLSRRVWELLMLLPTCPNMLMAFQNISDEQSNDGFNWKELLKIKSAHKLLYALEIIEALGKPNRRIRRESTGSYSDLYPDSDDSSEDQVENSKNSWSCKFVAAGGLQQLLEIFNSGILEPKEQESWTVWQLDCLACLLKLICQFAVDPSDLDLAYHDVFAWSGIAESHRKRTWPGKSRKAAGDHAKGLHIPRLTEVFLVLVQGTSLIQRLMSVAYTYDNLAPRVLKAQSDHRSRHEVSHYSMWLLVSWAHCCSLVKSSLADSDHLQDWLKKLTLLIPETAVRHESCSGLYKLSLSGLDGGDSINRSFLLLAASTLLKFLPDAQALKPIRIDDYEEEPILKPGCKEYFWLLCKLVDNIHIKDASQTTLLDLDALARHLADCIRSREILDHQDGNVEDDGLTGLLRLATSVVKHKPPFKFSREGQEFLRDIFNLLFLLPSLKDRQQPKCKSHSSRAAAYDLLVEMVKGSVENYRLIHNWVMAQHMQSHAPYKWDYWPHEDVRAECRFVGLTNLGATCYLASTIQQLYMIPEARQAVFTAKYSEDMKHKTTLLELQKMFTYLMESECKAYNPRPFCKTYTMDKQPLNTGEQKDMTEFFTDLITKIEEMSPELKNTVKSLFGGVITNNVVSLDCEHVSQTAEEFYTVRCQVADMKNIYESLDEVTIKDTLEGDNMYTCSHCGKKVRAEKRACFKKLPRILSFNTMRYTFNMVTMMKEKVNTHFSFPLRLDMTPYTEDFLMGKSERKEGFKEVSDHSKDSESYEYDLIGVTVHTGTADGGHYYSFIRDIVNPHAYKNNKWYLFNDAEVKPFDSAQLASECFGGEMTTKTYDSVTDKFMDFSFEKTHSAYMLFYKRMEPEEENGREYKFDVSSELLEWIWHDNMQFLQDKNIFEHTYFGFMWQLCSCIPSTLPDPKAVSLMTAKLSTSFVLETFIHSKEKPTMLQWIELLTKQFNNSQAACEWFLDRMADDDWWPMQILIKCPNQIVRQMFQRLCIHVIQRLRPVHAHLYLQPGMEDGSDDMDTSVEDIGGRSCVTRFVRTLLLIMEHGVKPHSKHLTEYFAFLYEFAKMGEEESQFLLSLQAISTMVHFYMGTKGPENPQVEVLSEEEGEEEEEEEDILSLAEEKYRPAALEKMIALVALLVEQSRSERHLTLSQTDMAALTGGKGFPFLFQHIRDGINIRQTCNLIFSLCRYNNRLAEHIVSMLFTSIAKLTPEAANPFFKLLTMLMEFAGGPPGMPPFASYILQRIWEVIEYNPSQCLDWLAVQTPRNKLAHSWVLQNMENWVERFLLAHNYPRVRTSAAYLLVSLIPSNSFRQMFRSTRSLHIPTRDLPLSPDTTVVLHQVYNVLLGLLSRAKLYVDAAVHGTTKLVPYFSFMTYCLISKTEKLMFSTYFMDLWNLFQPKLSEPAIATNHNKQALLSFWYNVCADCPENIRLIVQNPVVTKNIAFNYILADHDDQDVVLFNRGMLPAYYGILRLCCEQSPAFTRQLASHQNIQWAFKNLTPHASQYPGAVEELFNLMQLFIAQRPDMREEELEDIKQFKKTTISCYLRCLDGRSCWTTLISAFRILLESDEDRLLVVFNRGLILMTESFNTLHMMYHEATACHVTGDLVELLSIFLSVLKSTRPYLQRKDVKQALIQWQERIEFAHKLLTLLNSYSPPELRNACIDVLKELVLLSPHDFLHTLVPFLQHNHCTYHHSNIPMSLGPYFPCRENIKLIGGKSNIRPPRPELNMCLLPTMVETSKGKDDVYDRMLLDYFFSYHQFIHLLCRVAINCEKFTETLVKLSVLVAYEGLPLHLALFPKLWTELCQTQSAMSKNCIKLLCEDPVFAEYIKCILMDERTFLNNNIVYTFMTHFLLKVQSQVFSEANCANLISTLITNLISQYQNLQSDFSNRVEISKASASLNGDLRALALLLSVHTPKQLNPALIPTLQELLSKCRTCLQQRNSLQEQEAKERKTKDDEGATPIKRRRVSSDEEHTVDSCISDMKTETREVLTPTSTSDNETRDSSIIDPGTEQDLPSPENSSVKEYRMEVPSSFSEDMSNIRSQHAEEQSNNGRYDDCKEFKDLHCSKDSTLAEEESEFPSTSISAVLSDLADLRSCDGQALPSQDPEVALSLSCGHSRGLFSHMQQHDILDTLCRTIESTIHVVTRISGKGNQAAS

CN1c2ccccc2C(NC(=O)CCl)CS1(=O)=O (stereo not given)
inactive: USP34 -0.111 | USP36 -0.287 | USP38 -0.071 | USP39 0.00949 | USP4 0.0683
